For three compounds, outcome and AC50 results are on record in PubChem BioAssay (EPA / NIEHS).

Calls of active or inactive are those of the source. The calls were made as follows: active = hit-call score of the fitted dose curve at least 0.9, where 1 is the maximum; inactive = score below 0.9.

Common to all, as to conditions: mRNA level, 48 h; actives raise or lower the signal
Read-out in test [1]: MicroRNA 122 (MIR122), gene 406906
The test can be described thus: LTEA_HepaRG_MIR122: Life Technologies and Expression Analysis (LTEA) Assay for MicroRNA 122 (MIR122) using HepaRG (AID 2283516). Also: the transcript read is the microRNA miR-122. Summed up: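 HepaRG, 48 h exposure, 8-pt half-log from 100 uM, 0.5% DMSO; TaqMan qRT-PCR; bidirectional fit vs DMSO.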

Read-out in test [2]: matrix metalloproteinase-10 (MMP10), MMP10 (gene 4319)
The test can be described thus: LTEA_HepaRG_MMP10: Life Technologies and Expression Analysis (LTEA) Assay for matrix metalloproteinase-10 (MMP10) using HepaRG (AID 2283517). The procedure, abridged:
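HepaRG, collagen I, ~100,000 cells/well; serum-free induction medium; 48 h exposure, duplicate, 8-pt half-log to 100 uM, 0.5% DMSO. Readout: TaqMan qRT-PCR, normalized to ACTB/GAPDH/POLR2A; bidirectional fit vs DMSO.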

Read-out in a further test: MYC, MYC (gene 4609)
The test can be described thus: LTEA_HepaRG_MYC: Life Technologies and Expression Analysis (LTEA) Assay for MYC using HepaRG (AID 2283518). Summed up:
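Differentiated human HepaRG cells, plated 48 h then switched to serum-free induction medium, were exposed in duplicate for 48 h to 8-point half-log series up to 100 uM in 0.5% DMSO. MYC mRNA measured by qRT-PCR, normalized to ACTB/GAPDH/POLR2A.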

Read-out in test [3]: matrix metalloproteinase-3 (MMP3), MMP3 (gene 4314)
The experiment in a line: LTEA_HepaRG_MMP3: Life Technologies and Expression Analysis (LTEA) Assay for matrix metalloproteinase-3 (MMP3) using HepaRG (AID 2283519). Summed up: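 Differentiated human HepaRG cells, plated 48 h on collagen I, were exposed in duplicate for 48 h in serum-free induction medium to eight half-log concentrations up to 100 uM in 0.5% DMSO. MMP3 mRNA was quantified by TaqMan qRT-PCR, normalised to ACTB, GAPDH and POLR2A.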

Read-out in test [4]: Paternally Expressed 10 (PEG10), PEG10 (gene 23089)
The experiment in a line: LTEA_HepaRG_PEG10: Life Technologies and Expression Analysis (LTEA) Assay for Paternally Expressed 10 (PEG10) using HepaRG (AID 2283520). The procedure, abridged: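 Chemicals tested on HepaRG cells for 48 h, highest concentration 100 uM. PEG10 expression assessed by qRT-PCR relative to DMSO control.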

Read-out in test [5]: Protein phosphatase 2A (PPP2R4), PTPA (gene 5524)
The experiment in a line: LTEA_HepaRG_PPP2R4: Life Technologies and Expression Analysis (LTEA) Assay for Protein phosphatase 2A (PPP2R4) using HepaRG (AID 2283522). The procedure, abridged: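 Gene-expression endpoint in HepaRG hepatic cells: 48 h treatment across eight half-log concentrations up to 100 uM in 0.5% DMSO. PPP2R4 mRNA by qRT-PCR, normalized to three endogenous control genes.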

Read-out in test [6]: Phosphatase and tensin (PTEN), PTEN (gene 5728)
The experiment in a line: LTEA_HepaRG_PTEN: Life Technologies and Expression Analysis (LTEA) Assay for Phosphatase and tensin (PTEN) using HepaRG (AID 2283523). The procedure, abridged: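 Differentiated human HepaRG cells, plated 48 h then switched to serum-free induction medium, were exposed in duplicate for 48 h to eight half-log concentrations up to 100 uM in 0.5% DMSO. PTEN mRNA measured by TaqMan qRT-PCR, normalized to ACTB/GAPDH/POLR2A, bidirectional fit versus DMSO.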

Read-out in test [7]: Pyruvate Dehydrogenase Kinase 4 (PDK4), PDK4 (gene 5166)
The test can be described thus: LTEA_HepaRG_PDK4: Life Technologies and Expression Analysis (LTEA) Assay for Pyruvate Dehydrogenase Kinase 4 (PDK4) using HepaRG (AID 2283525). The procedure, abridged:
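Differentiated human HepaRG cells, pre-cultured 48 h, were exposed in duplicate for 48 h in serum-free induction medium to eight half-log concentrations up to 100 uM in 0.5% DMSO. PDK4 mRNA was quantified by qRT-PCR, normalized to ACTB, GAPDH and POLR2A, bidirectional fitting versus DMSO.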

Read-out in test [8]: NAD(P)H dehydrogenase [quinone] 1 (NQO1), NQO1 (gene 1728)
The experiment in a line: LTEA_HepaRG_NQO1: Life Technologies and Expression Analysis (LTEA) Assay for NAD(P)H dehydrogenase [quinone] 1 (NQO1) using HepaRG (AID 2283526). The procedure, abridged:
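Human HepaRG hepatic cells received chemicals for 48 h in serum-free induction medium with 0.5% DMSO, up to 100 uM. Expression was assessed by TaqMan qRT-PCR against housekeeping controls and fitted bidirectionally against DMSO.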

Read-out in test [9]: Nuclear factor erythroid 2-related factor 2 (Homo sapiens) (UniProt Q16236)
The test can be described thus: LTEA_HepaRG_NFE2L2: Life Technologies and Expression Analysis (LTEA) Assay for Nuclear factor erythroid 2-related factor 2 (NFE2L2) Transcription Factor using HepaRG (AID 2283527).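 Also: TaqMan qRT-PCR transcript level normalised to ACTB GAPDH and POLR2A housekeeping genes.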 The procedure, abridged:
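Differentiated human HepaRG cells in serum-free induction medium were exposed for 48 h to eight concentrations (top 100 uM, half-log dilutions, 0.5% DMSO), in duplicate. NFE2L2 mRNA was quantified by TaqMan qRT-PCR, normalized to ACTB, GAPDH and POLR2A, with bidirectional fitting versus DMSO.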

Read-out in test [10]: succinate dehydrogenase complex iron sulfur subunit B (SDHB), SDHB (gene 6390)
The test can be described thus: LTEA_HepaRG_SDHB: Life Technologies and Expression Analysis (LTEA) Assay for succinate dehydrogenase complex iron sulfur subunit B (SDHB) using HepaRG (AID 2283528). Summed up: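 HepaRG, 48 h exposure, 8-pt half-log series from 100 uM in 0.5% DMSO, duplicates. Readout: SDHB mRNA by Fluidigm qRT-PCR vs housekeeping genes; bidirectional fit relative to DMSO.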

Read-out in test [11]: Signal transducer and activator of transcription 3 (Homo sapiens) (UniProt P40763)
The experiment in a line: LTEA_HepaRG_STAT3: Life Technologies and Expression Analysis (LTEA) Assay for Signal transducer and activator of transcription (STAT3) using HepaRG (AID 2283529). The procedure, abridged:
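Differentiated human HepaRG cells in serum-free induction medium were exposed in duplicate for 48 h to eight half-log concentrations up to 100 uM in 0.5% DMSO. STAT3 mRNA was quantified by TaqMan qRT-PCR, normalized to ACTB, GAPDH and POLR2A, and fitted bidirectionally against DMSO.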

Read-out in test [12]: solute carrier (SLCO1B1), SLCO1B1 (gene 10599)
The experiment in a line: LTEA_HepaRG_SLCO1B1: Life Technologies and Expression Analysis (LTEA) Assay for solute carrier (SLCO1B1) using HepaRG (AID 2283530). Summed up: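 Differentiated human HepaRG cells, plated 48 h, switched to serum-free induction medium and exposed in duplicate for 48 h to 8 half-log concentrations (top 100 uM) in 0.5% DMSO. SLCO1B1 mRNA by TaqMan qRT-PCR, normalized to ACTB/GAPDH/POLR2A.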

Read-out in test [13]: sulfotransferase 2A1 (SULT2A1), SULT2A1 (gene 6822)
The test can be described thus: LTEA_HepaRG_SULT2A1: Life Technologies and Expression Analysis (LTEA) Assay for sulfotransferase 2A1 (SULT2A1) using HepaRG (AID 2283531). Summed up: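 Differentiated human HepaRG cells in serum-free induction medium were exposed for 48 h to eight half-log concentrations (top 100 uM, 0.5% DMSO). SULT2A1 mRNA was measured by qRT-PCR, normalized to ACTB, GAPDH and POLR2A, and fitted bidirectionally against DMSO.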

Read-out in test [14]: Transforming Growth Factor (TGFA), TGFA (gene 7039)
The test can be described thus: LTEA_HepaRG_TGFA: Life Technologies and Expression Analysis (LTEA) Assay for Transforming Growth Factor (TGFA) using HepaRG (AID 2283532). Summed up: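 Differentiated human HepaRG cells, plated 48 h then switched to serum-free induction medium, were exposed in duplicate for 48 h to 8-point half-log series from 100 uM in 0.5% DMSO. TGFA mRNA measured by qRT-PCR, normalized to ACTB/GAPDH/POLR2A, bidirectional fit versus DMSO.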

Read-out in test [15]: Transforming Growth Factor (TGFB1), TGFB1 (gene 7040)
The test can be described thus: LTEA_HepaRG_TGFB1: Life Technologies and Expression Analysis (LTEA) Assay for Transforming Growth Factor (TGFB1) Transporter using HepaRG (AID 2283533). Summed up: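 Differentiated human HepaRG cells in serum-free induction medium were exposed in duplicate for 48 h to eight concentrations (top 100 uM, half-log steps, 0.5% DMSO). TGFB1 mRNA was quantified by qRT-PCR, normalized to ACTB, GAPDH, POLR2A, and fitted bidirectionally against DMSO.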

Read-out in another test: TIMP1, TIMP1 (gene 7076)
The test can be described thus: LTEA_HepaRG_TIMP1: Life Technologies and Expression Analysis (LTEA) Assay for TIMP1 using HepaRG (AID 2283534).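 Also: TaqMan qRT-PCR signal normalized to ACTB GAPDH and POLR2A housekeeping genes.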 The procedure, abridged: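 Differentiated human HepaRG cells in serum-free induction medium were exposed 48 h to chemicals (8 half-log concentrations, top 100 uM, 0.5% DMSO). TIMP1 mRNA was quantified by TaqMan qRT-PCR, normalized to ACTB/GAPDH/POLR2A; bidirectional fit versus DMSO.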

Read-out in test [16]: Tumor necrosis factor receptor 1 (TNFRSF1A), TNFRSF1A (gene 7132)
The experiment in a line: LTEA_HepaRG_TNFRSF1A: Life Technologies and Expression Analysis (LTEA) Assay for Tumor necrosis factor receptor 1 (TNFRSF1A) using HepaRG (AID 2283535). Summed up:
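Differentiated human HepaRG cells were exposed in duplicate for 48 h in serum-free induction medium to eight concentrations (top 100 uM, half-log steps, 0.5% DMSO). TNFRSF1A mRNA was quantified by qRT-PCR, normalized to ACTB, GAPDH and POLR2A, then fitted bidirectionally against DMSO.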

Read-out in test [17]: solute carrier (SLC22A1), SLC22A1 (gene 6580)
The test can be described thus: LTEA_HepaRG_SLC22A1: Life Technologies and Expression Analysis (LTEA) Assay for solute carrier (SLC22A1) using HepaRG (AID 2283524). The procedure, abridged: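 Human HepaRG cells were plated 48 h, switched to serum-free induction medium, then exposed in duplicate for 48 h to 8-point half-log series from 100 uM in 0.5% DMSO. SLC22A1 mRNA measured by qRT-PCR, normalized to ACTB/GAPDH/POLR2A, fitted bidirectionally versus DMSO.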

Chain of Signal transducer and activator of transcription 3 (Homo sapiens) (P40763 whole entry, looked up): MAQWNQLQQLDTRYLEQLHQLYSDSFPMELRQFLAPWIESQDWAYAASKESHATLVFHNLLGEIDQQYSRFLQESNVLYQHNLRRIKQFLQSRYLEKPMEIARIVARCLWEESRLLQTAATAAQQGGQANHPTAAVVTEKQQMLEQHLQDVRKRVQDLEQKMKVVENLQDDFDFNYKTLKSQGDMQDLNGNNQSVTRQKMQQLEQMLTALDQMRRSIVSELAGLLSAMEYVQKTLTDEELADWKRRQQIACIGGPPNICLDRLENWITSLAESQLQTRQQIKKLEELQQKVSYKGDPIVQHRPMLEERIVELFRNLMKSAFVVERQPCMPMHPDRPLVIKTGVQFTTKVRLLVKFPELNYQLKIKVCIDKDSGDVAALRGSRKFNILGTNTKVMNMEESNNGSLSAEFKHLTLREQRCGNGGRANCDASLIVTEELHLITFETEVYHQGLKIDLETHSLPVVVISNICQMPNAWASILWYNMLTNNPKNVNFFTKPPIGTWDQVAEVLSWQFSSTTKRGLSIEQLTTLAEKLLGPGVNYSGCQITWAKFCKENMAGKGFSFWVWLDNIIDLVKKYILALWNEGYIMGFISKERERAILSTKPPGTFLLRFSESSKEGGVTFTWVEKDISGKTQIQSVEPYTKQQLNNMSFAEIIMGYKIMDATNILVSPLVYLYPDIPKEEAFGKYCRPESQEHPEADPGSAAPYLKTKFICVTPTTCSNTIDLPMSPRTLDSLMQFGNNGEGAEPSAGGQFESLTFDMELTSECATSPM
Chain of Nuclear factor erythroid 2-related factor 2 (Homo sapiens) (Q16236 whole entry, looked up): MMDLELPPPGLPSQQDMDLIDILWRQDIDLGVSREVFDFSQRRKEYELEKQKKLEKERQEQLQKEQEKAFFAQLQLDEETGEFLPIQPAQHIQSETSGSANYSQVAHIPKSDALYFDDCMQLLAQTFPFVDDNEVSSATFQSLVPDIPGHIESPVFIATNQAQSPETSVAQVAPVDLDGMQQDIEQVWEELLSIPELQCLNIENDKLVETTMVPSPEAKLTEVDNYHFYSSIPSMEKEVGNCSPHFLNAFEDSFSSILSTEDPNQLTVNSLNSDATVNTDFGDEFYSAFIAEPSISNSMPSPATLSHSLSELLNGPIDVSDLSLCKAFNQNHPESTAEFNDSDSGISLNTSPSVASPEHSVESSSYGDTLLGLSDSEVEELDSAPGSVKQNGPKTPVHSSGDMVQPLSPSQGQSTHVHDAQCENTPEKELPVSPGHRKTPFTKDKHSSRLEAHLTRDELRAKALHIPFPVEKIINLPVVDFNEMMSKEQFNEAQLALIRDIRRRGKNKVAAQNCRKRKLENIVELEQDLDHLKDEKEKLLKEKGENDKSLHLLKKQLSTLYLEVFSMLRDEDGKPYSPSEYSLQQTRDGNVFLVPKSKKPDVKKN

For the compound `C=CCOC(=O)C(C)(C)OC(=O)c1cc(-n2c(=O)cc(C(F)(F)F)n(C)c2=O)ccc1Cl`, the outcome in [1] was “inactive”; in [2] it was “inactive”; in the test with MYC, MYC (gene 4609), “inactive”; in test [3], “inactive”; in test [4], “inactive”; in test [5], “inactive”. Besides, the compound was classed as inactive in test [6], in test [7], in test [8], in test [9], in [10] and in [11]. Further, the outcome in [12] was “inactive”; in test [13] it was “inactive”; in [14], “inactive”; in [15], “inactive”; with TIMP1, TIMP1 (gene 7076) it was “inactive”; in [16], “inactive”.

Turning to `Cc1cc(C)nc(Nc2ccccc2)n1`, the outcome in test [1] is “inactive”; in test [2], “inactive”; with MYC, MYC (gene 4609) it was “inactive”; in test [3] it was “inactive”; in test [4], “inactive”; in [5], “inactive”. For the same compound, the result in [6], in test [7], in test [8], in test [9], in test [10] and in test [11] was inactive. Besides, the outcome in [12] was “inactive”; in test [13], “inactive”; in test [14], “inactive”; in test [15], “inactive”; with TIMP1, TIMP1 (gene 7076) it was “inactive”; in test [16] it was “inactive”. Besides, the AC50 in test [17] was 9.92 µM (active).

In the case of `Cc1nc(N(C)C)nc(OC(=O)N(C)C)c1C`, the outcome in [1] was “inactive”; in test [2], “inactive”; in the test with MYC, MYC (gene 4609), “inactive”; in test [3] it was “inactive”; in test [4], “inactive”; in test [5], “inactive”. Besides, the compound was classed as inactive in [6], in test [7], in [8], in test [9], in [11] and in test [12]. Moreover, the outcome in [13] is “inactive”; in [14], “inactive”; in [15], “inactive”; in the test with TIMP1, TIMP1 (gene 7076) it was “inactive”; in test [16] it was “inactive”.

The term AC50 denotes the concentration giving half of the maximal activity seen.
